# Test system: Plasmodium falciparum
# Assay: GSK_TCMDC: Inhibition of Plasmodium falciparum Dd2 in whole red blood cells, using parasite LDH activity as an index of growth. Test compounds present at 2uM
# Format: functional
row,Structure (SMILES),Inhibition [%]
1,O=C(O)C(F)(F)F.O=[N+]([O-])c1cccc(CNC2CCN(Cc3ccc4ccccc4c3)CC2)c1,22
2,CCCCN1CCN(CCCCNc2c3ccccc3nc3ccccc23)CC1.Cl,5
3,CCOc1ccc2[nH]c(-c3ccccc3)cc(=NN=Cc3ccncc3)c2c1,100

# Test system: HepG2
# Assay: GSK_TCMDC: Percent inhibition of human HepG2 cell line. Test compounds present at 10uM.
# Format: functional
row,Structure (SMILES),Inhibition [%]
1,Cc1[nH]cnc1CSCCN/C(=N\C#N)NCCCCCCCCN/C(=N/C#N)NCCSCc1nc[nH]c1C,1
2,CCC(Cc1cnc2nc(N)nc(N)c2n1)c1ccc(C(=O)N[C@@H](CCC(=O)O)C(=O)O)cc1 (some centres not stated) [EDATREXATE],64
3,CCCCNC(=O)[C@H](CC1CCCCC1)NC(=O)c1ccc(O)c(-c2cccc(C(F)(F)F)c2)c1,0
4,O=C(O)C(F)(F)F.c1ccc(CCNCc2ccc(-c3cccc(-c4nc5ccccc5[nH]4)c3)cc2)nc1,36
5,CCC(C)(C)c1ccc(N2C(N)=NC(N)=NC2(C)C)cc1.Cl,40
6,O=C(Nc1cccc(CN2CCN(C(=O)c3cccc(F)c3)CC2)c1)c1ccco1.O=C(O)C(F)(F)F,7
7,OC(CNCc1ccccc1OCc1ccccc1)c1cc(Br)cs1 (configuration not stated),16
8,Cl.c1ccc(COc2ccc(Nc3ncnc4ccc(-c5ccc(CN6CCSCC6)o5)cc34)cc2)cc1,4
9,S=C(NCCCCCN1CCC(c2c[nH]c3ccccc23)CC1)Nc1cc(Cl)cc(Cl)c1,25
10,O=C(C=Cc1ccc(Cl)c(Cl)c1)NCCCCCN1CCC(CCNS(=O)(=O)c2ccc(Br)cc2)CC1,58
11,Cl.NC(=O)c1cnc2cc(-c3ccoc3)ccc2c1Nc1ccc(NC(=O)Nc2ccccc2Cl)cc1,39
12,COc1cccc(NC(=O)c2cc(C(=O)Nc3cccc(OC)c3)cc([N+](=O)[O-])c2)c1,1
13,CCOc1cc(C)ccc1NC1CCN(CCCCNC(=O)c2ccc(NC(=O)c3ccc(Cl)cc3)cc2)CC1,17
14,CCN(CC)CCCN1CCN(C(=O)c2cccc(-c3noc(C(F)(F)F)n3)c2)CC1,0
15,COc1cccc(-c2ccc(NC(=O)C3CCCN(Cc4cccc(OC)c4O)C3)cc2)c1 (configuration not stated),13
16,Nc1ccc2nc(C=Cc3ccc(Cl)cc3)[nH]c2c1,19
17,CCCCCCN1CCCN(Cc2ccc(C(=O)Nc3ccc(C(C)(C)C)cc3)cc2)CC1.O=C(O)C(F)(F)F,53
18,Cc1cccc2nc(-c3ccc(-c4cccc(CN5CCCCC5)c4)s3)[nH]c12.O=C(O)C(F)(F)F,11
19,CN(C)CCCNCc1ccc(-c2ccc(CNCCOc3ccccc3)cc2)cc1.O=C(O)C(F)(F)F,27
20,O=C(NCc1cccs1)[C@H](Cc1ccccc1)Nc1ccnc(NCCc2ccccc2)n1.O=C(O)C(F)(F)F,0

row,Structure (SMILES),Inhibition [%]
1,Cc1nnsc1C(=O)Nc1cccc(-c2ccc(-c3nc4cccc(C)c4[nH]3)s2)c1,46
2,O=C(Nc1cccc(-c2cccc(-c3nc4cc(C(F)(F)F)ccc4[nH]3)c2)c1)c1cccnc1Cl,56
3,Cc1nc(N)nc(N)c1-c1ccc(Cl)c(Cl)c1 [METOPRINE],66
4,COc1ccc(C(=O)C2CC2CN(C)CC(O)c2cc(C)c(OC)cc2C)cc1.O=C(O)C(F)(F)F (configuration not stated),8
5,CN1CC[C@@H](Oc2cc(C(=O)NCc3ccc(Cl)c(Cl)c3)ccc2C(F)(F)F)C1.Cl,8
6,O=C(/C=C/c1ccc(Cl)c(Cl)c1)NC1CCC(CN2CCC(c3cc4ccccc4[nH]3)CC2)CC1 (configuration not stated),19
7,O=C(Nc1ccc(Cl)c(C(F)(F)F)c1)N[C@H]1CCN(CCCCCNC(=O)C2CC2c2ccc(Cl)c(Cl)c2)C1 (some centres not stated),39
8,N#Cc1ccc(C=NNc2nc3ccccc3[nH]2)cc1,0
9,O=C(NCCN1CCCCC1)c1ccc(CNC(=O)c2ccc(O)c(-c3cccc(C(F)(F)F)c3)c2)cc1,3
10,CSc1nc2nc(C)c(Cc3cccc(F)c3)c(C)n2n1,3
11,CCN1CCCC1CN(Cc1ccc(-c2ccc(C(F)(F)F)cc2)cc1)C(=O)Cn1c(CCc2cccc(F)c2F)nc(=O)c2ccccc21.O=C(O)C(O)C(O)C(=O)O (configuration not stated),40
12,O=C(Nc1ccc2c(c1)CCC2)c1ccc(N2CCN(c3ccncc3)CC2)cn1.O=C(O)C(F)(F)F,56
13,Cc1cccc2nc(-c3ccc(-c4ccc(C(=O)NCCN5CCCC5)cc4)cc3)[nH]c12,25
14,CCN1CCN(c2cc(C)c3cc(NC(=O)c4ccc(OC)c([N+](=O)[O-])c4)ccc3n2)CC1,25
15,CC(C)(C)OC(=O)NCc1ccc(Nc2nnc(-c3cccc(OCC(=O)NCc4cc(C(F)(F)F)cc(C(F)(F)F)c4)c3)o2)cc1,32
16,Cl.N=C(N)Nc1nccc(NCc2ccccc2)n1,95
17,O=C(O)C(F)(F)F.O=[N+]([O-])c1cccc(CNC2CCN(Cc3ccc4ccccc4c3)CC2)c1,12
18,CCCCN1CCN(CCCCNc2c3ccccc3nc3ccccc23)CC1.Cl,27
19,CCOc1ccc2[nH]c(-c3ccccc3)cc(=NN=Cc3ccncc3)c2c1,19

# Source: ChEMBL document CHEMBL1157539, “Thousands of chemical starting points for antimalarial lead identification” (Nature, 2010)
